RPL19A-GFP yeast: RPL19A-GFP expression modulators in yeast, primary screen, cell-based, S. cerevisiae, multiplex flow cytometry, MLPCN. AID 2025, 2009. S. cerevisiae RPL19A-GFP strain, 3 h; hits give low values. percent response vs DMSO, % at 10 µM. 330,000 tested, 0.3% active;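 active means percent response vs DMSO below 50%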;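 further: median channel GFP fluorescence of the barcoded RPL19A-GFP strain; lower means less RPL19A-GFP as with rapamycin TOR inhibition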
CIT2 TOR yeast: modulators of CIT2-GFP expression in yeast, primary screen, S. cerevisiae, GFP fusion, multiplex flow cytometry, MLPCN library; S. cerevisiae CIT2-GFP strain, 3 h; 100 means same as DMSO wells; GFP response vs DMSO, % at 10 µM; 320,000 tested, 0.065% active; AID 2029, 2009;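 active means GFP response relative to DMSO above a set limit, near the screen mean plus 3 SD, cut at about 150% in these data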;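 further: ratio of well median GFP fluorescence to mean of DMSO wells on the plate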
LAP4 TOR yeast: modulators of LAP4-GFP expression in yeast, primary screen, S. cerevisiae, multiplex flow cytometry, MLPCN library; 3 h; median GFP as percent of DMSO wells; GFP response vs DMSO, % at 10 µM; 320,000 tested, 0.34% active; AID 2023, 2009;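 active means GFP response vs DMSO above a set limit, about the screen mean plus 3 SD, cut at about 150% in these data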
AGP1 TOR yeast: modulators of AGP1-GFP expression in yeast TOR pathway, primary screen, cell-based, multiplex flow cytometry, S. cerevisiae, MLPCN library | GFP response vs DMSO, % at 10 µM | 320,000 tested, 0.02% active | 3 h; GFP as percent of DMSO wells;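 active means GFP response relative to DMSO above a set limit, near screen average plus 3 SD, cut at about 150% in these data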;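 further: median GFP channel fluorescence of the gated AGP1 strain per well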
MEP2 TOR yeast: modulators of MEP2-GFP levels in yeast, primary screen, S. cerevisiae, multiplex flow cytometry, MLPCN library | S. cerevisiae MEP2-GFP strain, 3 h; 100% = DMSO control level | GFP response vs DMSO, % at 10 µM | 330,000 tested, 0.51% active;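 active means GFP response versus DMSO above a set limit, roughly screen mean plus 3 SD, cut at about 180% in these data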;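 further: median GFP fluorescence of the barcode-gated MEP2-GFP cells per well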
LAP4 cherry2: LAP4-GFP expression modulators in yeast, confirmation, cell-based, second cherry pick, flow cytometry; 590 tested, 20% active; S. cerevisiae LAP4-GFP strain, 3 h; GFP response vs DMSO, % at 10 µM; AID 2621, 2010; shares compounds with LAP4 TOR yeast;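 active means GFP signal as percent of the solvent control above about 150%, meaning raised reporter expression, limit read from the data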
MEP2-GFP pick2: modulators of MEP2-GFP levels in yeast, confirmation, S. cerevisiae, flow cytometry GFP, second cherry picks; AID 2622, 2010; S. cerevisiae MEP2-GFP strain, 3 h; 590 tested, 10% active; GFP response vs DMSO, % at 10 µM; shares compounds with LAP4 TOR yeast;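 active means GFP signal above 150% of the solvent control wells, that is a rise of more than half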;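 further: median channel GFP fluorescence of all gated yeast cells per well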
RPL19A GFP CP2: RPL19A-GFP modulators in TOR pathway yeast, confirmation, cell-based, S. cerevisiae, flow cytometry, second cherry pick. AID 2623, 2010. 590 tested, 3% active. GFP response vs DMSO, % at 10 µM. shares compounds with LAP4 TOR yeast. S. cerevisiae RPL19A-GFP strain, 3 h; hits give low values; 100% means same as DMSO wells;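 active means under 65% GFP response relative to DMSO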;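 further: median GFP channel fluorescence per well over the all cells gate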
CIT2 GFP CP2: modulators of CIT2-GFP expression in yeast, confirmation, flow cytometry, second cherry pick, single plex | shares compounds with LAP4 TOR yeast | S. cerevisiae CIT2-GFP strain, 3 h; DMSO control wells read 100% | GFP response vs DMSO, % at 10 µM | 590 tested, 8% active | AID 2624, 2010;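 active means GFP response vs DMSO above about 150%, limit read from the data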;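 further: median green fluorescence per well over all gated yeast cells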
AGP1-GFP pick2: AGP1-GFP expression modulators, hit retest, confirmation, cell-based, flow cytometry, S. cerevisiae, cherry pick set 2. S. cerevisiae AGP1-GFP strain, 3 h. shares compounds with LAP4 TOR yeast. 590 tested, under 10 active. percent response vs DMSO, % at 10 µM;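 active means over 150 percent of DMSO response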;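 further: median GFP channel fluorescence over all cells without mother daughter split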
Yeast autofluor: compound autofluorescence in yeast s288c, dose response, artefact control for yeast TOR pathway GFP screen, s288c strain | shares compounds with LAP4 TOR yeast | S. cerevisiae s288c, 520 nm autofluorescence, flow cytometry, 3 h; hits give high values; zero means same as solvent-only cells | fluorescence change (kMESF span) at 33 µM | 610 tested, under 10 active;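 active means fluorescence span over the dose series, or activity score, above about 33, limit read from the data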
A number is an active result; i = inactive; nt = not tested or not shown. Sampled rows, rich in hits. Any-hit rate of the full collection: about 0.92%.

SMILES | RPL19A-GFP yeast | CIT2 TOR yeast | LAP4 TOR yeast | AGP1 TOR yeast | MEP2 TOR yeast | LAP4 cherry2 | MEP2-GFP pick2 | RPL19A GFP CP2 | CIT2 GFP CP2 | AGP1-GFP pick2 | Yeast autofluor
CCCCC(CC)CN=C(N)NC(N)=NCCCCCCN=C(N)NC(N)=NCC(CC)CCCC (configuration not stated) | i | i | 160 | i | i | i | i | i | i | i | nt
CCN(CC(=O)Nc1ccccc1OC)C(=O)CSCc1ccc(C)cc1 | i | i | i | i | i | nt | nt | nt | nt | nt | nt
COCCCNC(=O)c1cc2c(=O)n3cccc(C)c3nc2n(C(C)C)c1=N | i | i | i | i | i | i | i | i | i | i | nt
O=C(Oc1oc(-c2ccco2)nc1C=Nc1ccc(Cl)cc1)c1ccco1 | i | i | 230 | i | i | nt | nt | nt | nt | nt | i
Cc1nc(Nc2ccc(F)cc2)nc(Nc2ccc(F)cc2)c1[N+](=O)[O-] | i | i | i | i | i | nt | nt | nt | nt | nt | nt
O=C(COc1ccccc1)Nc1ccc(OC(F)(F)C(F)F)c(NC(=O)COc2ccccc2)c1 | i | i | i | i | i | nt | nt | nt | nt | nt | nt
NC(=S)NN=C1c2cc(S(=O)(=O)N3CCOCC3)ccc2-c2ccc(S(=O)(=O)N3CCOCC3)cc21 | i | i | i | i | i | nt | nt | nt | nt | nt | nt
COc1cccc(NC(=O)c2cccc(Cl)c2)c1 | i | i | 153 | i | i | i | i | i | i | i | nt
COc1ccc(/C=C/C(=O)NC(=S)NNC(=O)c2cccnc2)cc1 | i | i | i | i | i | nt | nt | nt | nt | nt | nt
O=C(NCC(=O)N1CCC(N2CCCCC2)CC1)C1CCCCC1 | 26 | i | i | i | 230 | i | i | i | i | i | nt
CN(C)c1ccc(N=Cc2nc(-c3ccccc3)oc2O)cc1 | i | i | i | i | i | nt | nt | nt | nt | nt | nt
COc1ccccc1N=Cc1nc(-c2ccccc2)oc1OC(C)=O | i | i | i | i | i | nt | nt | nt | nt | nt | i
COc1cccc(C(=O)Nc2nnc(-c3ccc(Cl)cc3)o2)c1 | i | i | 155 | i | i | 209 | i | i | i | i | i
O=C(c1ccc([N+](=O)[O-])o1)N1CCN(c2nc3c(F)cc(F)cc3s2)CC1 | i | i | 167 | i | i | nt | nt | nt | nt | nt | i
COc1cccc(C(=O)NCCS(=O)(=O)NCc2ccco2)c1 | i | i | 151 | i | i | i | i | i | i | i | nt
Cc1cccnc1Nc1nc(-c2ccccn2)cs1 | i | i | i | i | i | 165 | 155 | i | i | i | i
CCOc1ccccc1/C=C(\C#N)C(=O)NC1CC1 | i | i | i | i | i | nt | nt | nt | nt | nt | nt
O=C1N(c2ccccc2C(F)(F)F)O[C@@]1(c1ccccc1)C1CCCC1 | i | i | i | i | i | i | i | i | i | i | i
CN(c1ccccc1)c1ccc(/C=C/[N+](=O)[O-])cc1 | i | i | 154 | i | i | i | i | i | i | i | nt
CCCNc1nc(C)cc(-c2cc(C(=O)NC3CCCC3)on2)n1 | i | i | 155.7 | i | i | i | i | i | i | i | nt
COC(=O)Cc1csc(NC(=O)CSc2nncn2C)n1 | i | i | 169 | i | i | i | i | i | i | i | nt
CS(=O)(=O)c1nc(-c2ccccc2)cc(C(F)(F)F)n1 | i | i | 160.1 | i | i | nt | nt | nt | nt | nt | i
COCCCNc1nc(N)c([N+](=O)[O-])c(Nc2cc(OC)ccc2OC)n1 | i | i | i | i | i | nt | nt | nt | nt | nt | nt
CCCOc1ccc(CNC(=S)Nc2ccccc2)cc1Cl | i | i | i | i | i | nt | nt | nt | nt | nt | nt
C#CCOCCOCCOCCNc1nc(N2CCN(C(=O)CCCCCCCCCCNC(=O)[C@H](CCCCN)n3cc(C)nn3)CC2)nc(N2CCN(C(=O)CCCCCCCCCCNC(=O)[C@@H]([C@H](C)CC)n3cc(CCCCCN)nn3)CC2)n1 | i | i | 153 | i | i | i | i | i | i | i | nt
SMILES | RPL19A-GFP yeast | CIT2 TOR yeast | LAP4 TOR yeast | AGP1 TOR yeast | MEP2 TOR yeast | LAP4 cherry2 | MEP2-GFP pick2 | RPL19A GFP CP2 | CIT2 GFP CP2 | AGP1-GFP pick2 | Yeast autofluor
COc1ccc(-c2cc(C(=O)Nc3ccccc3)on2)cc1 | i | i | i | i | i | nt | nt | nt | nt | nt | nt
Oc1c(Br)cc(Br)cc1C=Nc1ccc2[nH]ncc2c1 | i | i | 183.9 | i | i | nt | nt | nt | nt | nt | i
CC(C)OC(=O)CSc1nc2ncccc2[nH]1 | i | i | 171 | i | i | i | i | i | i | i | nt
COc1ccc([C@]2(C(C)C)ON(c3ccccc3C(F)(F)F)C2=O)cc1 | i | i | i | i | i | i | i | i | i | i | i
CC(C)CCN1C(=O)c2ccc(C(=O)NCc3ccccn3)cc2C1=O | i | i | 163.6 | i | i | i | i | i | i | i | nt
CC(C)(C=O)C1=CC(=O)c2ccccc2C1=O | i | i | 193 | i | i | i | i | i | i | i | nt
COc1ccc(N2CC(C(=O)NCc3nnnn3-c3ccc(C)c(C)c3)CC2=O)cc1 (configuration not stated) | i | i | i | i | i | nt | nt | nt | nt | nt | nt
Cc1[nH]n(-c2ncc(-c3ccccc3)s2)c(=O)c1C(c1ccc(Cl)cc1)C(C#N)C#N (configuration not stated) | i | i | 155 | i | i | nt | nt | nt | nt | nt | i
C=C1CCN([C@H](C(=O)OCc2ccc(C)cc2)C(C)C)S(=O)(=O)c2ccccc21 | i | i | i | i | i | nt | nt | nt | nt | nt | nt
CC(=O)NN1C(=O)/C(=C\c2ccc(Br)o2)SC1=S | i | i | i | i | i | nt | nt | nt | nt | nt | nt
Cc1cc(SCC(=O)NCCC2=CCCCC2)nc2ccccc12 | i | i | i | i | i | nt | nt | nt | nt | nt | nt
Cc1ccc(/C=N/NC(=O)c2cccc(NC(=O)c3ccccc3Cl)c2)o1 | i | i | i | i | i | nt | nt | nt | nt | nt | nt
O=C1c2ccccc2C(=O)C2OC12 (configuration not stated) | i | i | 163 | i | i | nt | nt | nt | nt | nt | i

Screening results (PubChem)
